Measurements published in PubChem BioAssay AID1159580 (chemical genetic matrix, 2015).
The whole screen tested about 5,500 compounds, of which about 2,000 (36%) were called active. Inconclusive results (about 18%) are left out. Rule as the data show it: active = normalized growth mostly below about 0.91 (no sharp cut-off); inconclusive = no clear call, values can overlap the other calls; inactive = mostly above about 0.92. The list shows a part of the results.

Test: chemical genetic growth profiling, strain panel (AID 1159580);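 also: tested at 20 µM; growth read once vehicle control cultures reached saturation at 30 °C; 1 = growth at the plate median or of vehicle wells; lower values mean less growth of the strain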
Settings: growth OD

Measured: normalized growth

C[C@]12CCC(=O)C=C1CCC1C2CC[C@@]2(C)C1CC[C@@H]2O (some centres not stated)
inactive: S. cerevisiae deletion strains, locus YJR075W, strain HOC1, active compounds read low 0.996 | S. cerevisiae deletion strains, locus YKL009W, strain mrt4, active compounds read low 0.957 | S. cerevisiae deletion strains, locus YKL068W, active compounds read low 1.03 | S. cerevisiae deletion strains, locus YKL085W, strain MDH1 (second series), active compounds read low 1.01 | S. cerevisiae deletion strains, locus YKL085W, strain MDH1, active compounds read low 1.01 | S. cerevisiae deletion strains, locus YKL160W, strain elf1, active compounds read low 0.994 | S. cerevisiae deletion strains, locus YKL190W, strain CNB1, active compounds read low 1.03 | S. cerevisiae deletion strains, locus YKR001C, strain vps1, active compounds read low 1.03 | S. cerevisiae deletion strains, locus YKR026C, strain gcn3, active compounds read low 1 | S. cerevisiae deletion strains, locus YKR091W, strain srl3, active compounds read low 0.991 | S. cerevisiae deletion strains, locus YLL001W, strain dnm1, active compounds read low 1 | S. cerevisiae deletion strains, locus YLL026W, active compounds read low 0.992 | S. cerevisiae deletion strains, locus YLL041C, strain sdh2, active compounds read low 0.99 | S. cerevisiae deletion strains, locus YLR027C, strain aat2, active compounds read low 1 | S. cerevisiae deletion strains, locus YLR039C, strain RIC1, active compounds read low 1.17 | S. cerevisiae deletion strains, locus YLR058C, strain SHM2, active compounds read low 1.02 | S. cerevisiae deletion strains, locus YLR102C, strain apc9, active compounds read low 1.03 | S. cerevisiae deletion strains, locus YLR113W, strain HOG1, active compounds read low 0.99 | S. cerevisiae deletion strains, locus YLR221C, strain rsa3, active compounds read low 0.988 | S. cerevisiae deletion strains, locus YLR258W, strain gsy2, active compounds read low 0.993 | S. cerevisiae deletion strains, locus YLR262C, strain YPT6 (second series), active compounds read low 0.98 | S. cerevisiae deletion strains, locus YLR262C, strain YPT6, active compounds read low 1.18 | S. cerevisiae deletion strains, locus YLR268W, strain sec22, active compounds read low 1.01 | S. cerevisiae deletion strains, locus YLR320W, strain mms22, active compounds read low 0.946 | S. cerevisiae deletion strains, locus YLR330W, strain CHS5, active compounds read low 1.02 | S. cerevisiae deletion strains, locus YLR342W, strain FKS1 (second series), active compounds read low 0.983 | S. cerevisiae deletion strains, locus YLR342W, strain FKS1, active compounds read low 0.985 | S. cerevisiae deletion strains, locus YLR357W, strain rsc2, active compounds read low 1.02 | S. cerevisiae deletion strains, locus YLR370C, strain arc18, active compounds read low 0.988 | S. cerevisiae deletion strains, locus YLR371W, strain rom2, active compounds read low 1.02 | S. cerevisiae deletion strains, locus YLR384C, strain iki3, active compounds read low 1 | S. cerevisiae deletion strains, locus YLR418C, strain cdc73, active compounds read low 1.02 | S. cerevisiae deletion strains, locus YML016C, strain PPZ1, active compounds read low 1.02 | S. cerevisiae deletion strains, locus YML032C, strain rad52, active compounds read low 1.02 | S. cerevisiae deletion strains, locus YML120C, strain ndi1, active compounds read low 0.981 | S. cerevisiae deletion strains, locus YML124C, strain tub3, active compounds read low 1.03 | S. cerevisiae deletion strains, locus YMR058W, strain fet3, active compounds read low 0.993 | S. cerevisiae deletion strains, locus YMR078C, strain ctf18, active compounds read low 1.03 | S. cerevisiae deletion strains, locus YMR125W, strain sto1, active compounds read low 0.99 | S. cerevisiae deletion strains, locus YMR129W, active compounds read low 0.993 | S. cerevisiae deletion strains, locus YMR205C, strain PFK2, active compounds read low 0.936 | S. cerevisiae deletion strains, locus YMR223W, strain ubp8, active compounds read low 1.01 | S. cerevisiae deletion strains, locus YMR231W, strain pep5, active compounds read low 0.999 | S. cerevisiae deletion strains, locus YMR263W, strain SAP30, active compounds read low 1.04 | S. cerevisiae deletion strains, locus YMR307W, strain GAS1, active compounds read low 1.23 | S. cerevisiae deletion strains, locus YNL067W, strain RPL9B, active compounds read low 0.993 | S. cerevisiae deletion strains, locus YNL071W, strain lat1, active compounds read low 0.976 | S. cerevisiae deletion strains, locus YNL128W, strain TEP1, active compounds read low 1.02 | S. cerevisiae deletion strains, locus YNL153C, strain GIM3, active compounds read low 1.02 | S. cerevisiae deletion strains, locus YNL183C, strain NPR1, active compounds read low 0.988 | S. cerevisiae deletion strains, locus YNL209W, strain ssb2, active compounds read low 1.01 | S. cerevisiae deletion strains, locus YNL233W, strain BNI4, active compounds read low 1.04 | S. cerevisiae deletion strains, locus YNL248C, strain rpa49, active compounds read low 1 | S. cerevisiae deletion strains, locus YNL250W, strain rad50, active compounds read low 1.05 | S. cerevisiae deletion strains, locus YNL271C, strain bni1, active compounds read low 1.02 | S. cerevisiae deletion strains, locus YNL298W, strain CLA4, active compounds read low 1 | S. cerevisiae deletion strains, locus YNL307C, strain MCK1, active compounds read low 0.989 | S. cerevisiae deletion strains, locus YNL322C, strain KRE1 (second series), active compounds read low 0.993 | S. cerevisiae deletion strains, locus YNL322C, strain KRE1, active compounds read low 1.02 | S. cerevisiae deletion strains, locus YNR049C, strain mso1, active compounds read low 0.982 | S. cerevisiae deletion strains, locus YNR052C, strain pop2, active compounds read low 0.989 | S. cerevisiae deletion strains, locus YOL006C, strain TOP1, active compounds read low 0.971 | S. cerevisiae deletion strains, locus YOL012C, strain htz1 1.89 | S. cerevisiae deletion strains, locus YOL147C, strain pex11, active compounds read low 1.03 | S. cerevisiae deletion strains, locus YOR001W, strain rrp6, active compounds read low 0.995 | S. cerevisiae deletion strains, locus YOR061W, strain CKA2, active compounds read low 1.02 | S. cerevisiae deletion strains, locus YOR069W, strain VPS5, active compounds read low 1.01 | S. cerevisiae deletion strains, locus YOR070C, strain gyp1, active compounds read low 0.988 | S. cerevisiae deletion strains, locus YOR080W, strain dia2, active compounds read low 0.983 | S. cerevisiae deletion strains, locus YOR083W, strain WHI5, active compounds read low 0.983 | S. cerevisiae deletion strains, locus YOR106W, strain vam3, active compounds read low 0.96 | S. cerevisiae deletion strains, locus YOR136W, strain idh2, active compounds read low 1.04 | S. cerevisiae deletion strains, locus YOR144C, strain elg1, active compounds read low 1.03 | S. cerevisiae deletion strains, locus YOR184W, strain ser1, active compounds read low 0.98 | S. cerevisiae deletion strains, locus YOR231W, strain MKK1, active compounds read low 0.99 | S. cerevisiae deletion strains, locus YOR265W, strain rbl2, active compounds read low 0.989 | S. cerevisiae deletion strains, locus YOR270C, strain vph1, active compounds read low 0.936 | S. cerevisiae deletion strains, locus YOR290C, strain snf2, active compounds read low 0.967 | S. cerevisiae deletion strains, locus YOR316C, strain cot1, active compounds read low 1.03 | S. cerevisiae deletion strains, locus YPL051W, strain arl3, active compounds read low 1 | S. cerevisiae deletion strains, locus YPL055C, strain LGE1, active compounds read low 1.07 | S. cerevisiae deletion strains, locus YPL078C, strain atp4, active compounds read low 0.997 | S. cerevisiae deletion strains, locus YPL106C, strain sse1, active compounds read low 1.05 | S. cerevisiae deletion strains, locus YPL240C, strain hsp82, active compounds read low 0.978 | S. cerevisiae deletion strains, locus YPL241C, strain CIN2, active compounds read low 1.03 | S. cerevisiae deletion strains, locus YPL256C, strain CLN2, active compounds read low 1.06 | S. cerevisiae deletion strains, locus YPR119W, strain clb2, active compounds read low 1.02 | S. cerevisiae deletion strains, locus YPR141C, strain kar3, active compounds read low 1.04 | S. cerevisiae deletion strains, locus YPR163C, strain tif3, active compounds read low 1.04 | S. cerevisiae deletion strains, locus YPR167C, strain met16, active compounds read low 1.03 | S. cerevisiae deletion strains, strain wtn01, active compounds read low 0.989 | S. cerevisiae strains, strain wild type, active compounds read low 1.01
